Assay outcomes: PubChem BioAssay, National Center for Advancing Translational Sciences (NCATS)
This excerpt belongs to a sample that is enriched for hits.
Methyltransferases – Primary Screen for Target Class Profiling of Small Molecule Inhibitors of Methyltransferases | actives 3.9% (n = 25,000) | purified enzyme, MTase-Glo SAH luminescence; stronger effect = lower value | calls only at 40 µM | AID 1745853, 2022; call rule not given here
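Each enzyme was reacted with SAM and its substrate, with compounds tested once at 40 uM; SAH formed was read by MTase-Glo luminescence.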
Calls only; ! = a repeat was not active.

How did C=CCNC(=O)CCCc1nnc2n3nc(-c4ccccc4)nc3c3ccccc3n12 do in these assays?
Methyltransferases: inactive

How did Nc1c(NC/C=C\COc2cc(CN3CCCCC3)ccn2)c(=O)c1=O do in these assays?
Methyltransferases: active

What do the screens show for `Cc1ccc(S(=O)(=O)c2nnn3c2nc(NCc2ccccc2)c2ccccc23)c(C)c1`?
Methyltransferases: inactive

What do the screens show for `CC1(C(=O)NCc2ccccc2)Cn2c(cc3ccccc32)C(=O)N1Cc1cccc(F)c1` (configuration not stated)?
Methyltransferases: inactive

What do the screens show for `Fc1cccc2c1NC(c1ccc(Cl)cc1)C1CC=CC21` (configuration not stated)?
Methyltransferases: inactive

Results for CCOC(=O)c1cc2n(n1)CC(C)(C(=O)NC1CCCCC1)N(c1ccccc1CC)C2=O (configuration not stated) ?
Methyltransferases: inactive

How did C=CC(=O)Nc1cccc(Oc2nc(Nc3ccc(N4CCN(C)CC4)cc3)ncc2Cl)c1 do in these assays?
Methyltransferases: active

What do the screens show for `CN1C(=O)c2cc(C(=O)NCc3ccccc3Cl)nn2CC1(C)C(=O)NC1CCCC1` (configuration not stated)?
Methyltransferases: inactive

How did NCc1ccc(Nc2ncc(F)c(Nc3ccccc3)n2)cc1 do in these assays?
Methyltransferases: inactive

How did COC(=O)c1cc2n(n1)CC(C)(C(=O)NC1CCC(C)CC1)N(c1cc(C)cc(C)c1)C2=O (configuration not stated) do in these assays?
Methyltransferases: inactive

How did O=C(OC[C@H]1O[C@H](O[C@]2(CO)O[C@H](CO)[C@@H](O)[C@@H]2O)[C@H](O)[C@@H](O)[C@@H]1O)c1ccccc1 do in these assays?
Methyltransferases: inactive

How did Cc1csc(CN(C)C(=O)CC(c2ccccc2)c2ccc3c(c2)OCO3)n1 (configuration not stated) do in these assays?
Methyltransferases: inactive

Results for Fc1cccc(-c2nnn3c2nc(NCCc2ccccc2)c2ccccc23)c1 ?
Methyltransferases: active

How did CN1C(=O)c2cc(C(=O)NCCc3ccc(Cl)cc3)nn2CC1(C)C(=O)NC1CCCCC1 (configuration not stated) do in these assays?
Methyltransferases: inactive

Results for CC1CCN(S(=O)(=O)c2ccc3c(ccn3CC(=O)NCc3ccc(OC(C)C)cc3)c2)CC1 ?
Methyltransferases: inactive

What do the screens show for `CCCn1c(=O)c2ccc(C(=O)NC(C)CC)cc2n2c(SCC(=O)c3ccccc3)nnc12` (configuration not stated)?
Methyltransferases: inactive

How did COC(=O)c1ccccc1N1C(=O)CSc2c(c3ccccc3n2C)C1C(=O)NCc1ccccc1OC (configuration not stated) do in these assays?
Methyltransferases: inactive

What do the screens show for `O=C(Cn1nc2n(Cc3ccc(F)cc3)c(=O)c3ccccc3n2c1=O)Nc1ccc(F)cc1F`?
Methyltransferases: inactive

How did CCCNS(=O)(=O)c1ccc2[nH]c(=O)[nH]c2c1 do in these assays?
Methyltransferases: inactive

Results for Cc1cnc(-c2ccccc2)n1C1CCN(S(=O)(=O)c2cccc(F)c2)CC1 ?
Methyltransferases: inactive

Results for O=[N+]([O-])c1cccc2c(Br)[nH]nc12 ?
Methyltransferases: active

What do the screens show for `Cc1ccc(-c2nnn3c2nc(NCc2ccc(F)cc2)c2ccccc23)cc1`?
Methyltransferases: inactive

Results for COc1cc(/C=C/C(=O)O[C@H]2[C@H](O)[C@@H](CO)O[C@@]2(CO)O[C@H]2O[C@H](CO)[C@@H](O)[C@H](O)[C@H]2O)ccc1O ?
Methyltransferases: inactive

What do the screens show for `COc1cccc(N2C(=O)NC(=NC3CCCC3)C23CCN(Cc2ccccc2)C3)c1` (configuration not stated)?
Methyltransferases: inactive

What do the screens show for `CCCn1c(=O)c2ccc(C(=O)NC(C)C)cc2n2c(SCc3ccccc3F)nnc12`?
Methyltransferases: inactive

How did CCCn1ncc(CN2CCCC23CCN(c2ncccn2)CC3)c1C do in these assays?
Methyltransferases: inactive

How did Fc1ccccc1Nc1ccnc(N2CC3CCC(C2)N3CC(F)(F)F)n1 do in these assays?
Methyltransferases: inactive

Results for CC1(C(=O)NC2CCCCCCC2)Cn2c(ccc2-c2ccco2)C(=O)N1CCCN1CCOCC1 (configuration not stated) ?
Methyltransferases: inactive

Results for CCOC(=O)c1cc2n(n1)CC(C)(C(=O)NCc1ccc(C)cc1)N(Cc1cccc(OC)c1)C2=O (configuration not stated) ?
Methyltransferases: inactive

What do the screens show for `COc1ccc(Br)cc1CN1C(=O)c2cc3ccccc3n2CC1(C)C(=O)NCCCOC(C)C` (configuration not stated)?
Methyltransferases: inactive

What do the screens show for `COc1c2cc(c(O[C@@H]3O[C@H](CO)[C@@H](O)[C@H](O)[C@H]3O)c1OC)CCCCC(O)CCc1ccc(O)c-2c1` (some centres not stated)?
Methyltransferases: active

What do the screens show for `COc1cc(/C=C/c2cn(-c3ccc(C(=O)O)cc3)nc2/C=C/c2ccc(O)c(OC)c2)ccc1O`?
Methyltransferases: active

Results for Cc1ccc(CSc2nnc3n(Cc4ccccc4)c(=O)c4ccccc4n23)cc1 ?
Methyltransferases: inactive

How did C=CCn1c(=O)c2c(nc(-c3ccc(S(=O)(=O)O)cc3)n2C)n(C)c1=O do in these assays?
Methyltransferases: inactive

How did CC1(C(=O)NCc2ccccc2)Cn2c(cc3ccccc32)C(=O)N1Cc1ccc2c(c1)OCO2 (configuration not stated) do in these assays?
Methyltransferases: inactive

What do the screens show for `CC(C)CCNC(=O)C1(C)Cn2nc(C(=O)NC3CCCC3)cc2C(=O)N1C` (configuration not stated)?
Methyltransferases: inactive

Results for Nc1ccc(-c2cnc(N)c(-c3ccc(Cl)cc3)c2)cn1 ?
Methyltransferases: active

Results for Cc1ccc(CN2C(=O)c3cc4sccc4n3CC2(C)C(=O)NC2CCCC(C)C2C)cc1 (configuration not stated) ?
Methyltransferases: inactive

Results for Cn1c(=O)n(C)c2cc(S(=O)(=O)N3CCN(c4ccccn4)CC3)c(Cl)cc21 ?
Methyltransferases: inactive

Results for CC(C)CCn1c(=O)c2ccc(C(=O)NC(C)C)cc2n2c(=O)n(Cc3ccc(F)cc3Cl)nc12 ?
Methyltransferases: inactive

How did CCc1ccccc1NC(=O)N1CCn2c(C)ccc2C1C(C)C (configuration not stated) do in these assays?
Methyltransferases: inactive

How did CCCn1c(=O)c2ccccc2n2c(=O)n(CC(=O)Nc3ccc(C)c(C)c3)nc12 do in these assays?
Methyltransferases: inactive

Results for COc1cc2c(cc1-c1c(C)noc1C)ncc1[nH]c(=O)n([C@H](C)c3ccccn3)c12 ?
Methyltransferases: active!

How did Cc1[nH]c2ccccc2c1CCNCc1ccc(/C=C/C(=O)NO)cc1 do in these assays?
Methyltransferases: active

Results for CC(C)CCNC(=O)C1(C)Cn2c(ccc2-c2ccco2)C(=O)N1Cc1ccc(Cl)cc1 (configuration not stated) ?
Methyltransferases: inactive

Results for CN1C(=O)c2cc(C(=O)NCCN3CCOCC3)nn2CC1(C)C(=O)NCc1ccccc1 (configuration not stated) ?
Methyltransferases: inactive

How did O=C(/C=C/c1ccccc1O)O[C@@H]1O[C@H](CO)[C@@H](O)[C@H](O)[C@H]1O do in these assays?
Methyltransferases: inactive

How did CCCN1C(=O)c2c(C(=O)NCc3ccc(C)o3)ncn2CC1(C)C(=O)NCCC(C)C (configuration not stated) do in these assays?
Methyltransferases: inactive

What do the screens show for `O=C(CCCn1nc(-c2ccccc2)c2ccccc21)N1CCN(c2ccc(F)cc2)CC1`?
Methyltransferases: inactive

What do the screens show for `CC(C)N(CCC(=O)c1ccc2ccccc2c1)Cc1ccccc1`?
Methyltransferases: active!
